Experiment [1] in a line: sensitizers of A549 cells to miR-34 induction, primary screen, imaging, A549 dox-inducible miR-34, nuclei and caspase counts (AID 1347080). The settings on record: A549 miR-34 inducible, Hoechst nuclei count, 48 h.
The nature of experiment [2]: survival rescue of mitochondrial mutant cells in low glucose, primary screen, MELAS cybrids, Rieske KO mouse fibroblasts, CellTiter-Glo (AID 1508586;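 active means mean z-score across replicates of 1.96 or higher in either the MELAS or the Rieske mutant cell line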;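 further: z relative to plate mean and SD of compound and empty wells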). For orientation: Cellular ATP, detected with luciferase, serves as a proxy for viable cell number.
The mark [3] stands for this setting: stronger effect = lower value, cell number ratio, induced over uninduced.
The mark [4] stands for this setting: measured here: relative caspase fold change +Dox/-Dox.
Setting [5] is: measured here: total cells with miR-34 induction, stronger effect = lower value.
The mark [6] stands for this setting: measured here: total cells without miR-34 induction.
Where [7] appears, read: MELAS cybrid survival, CellTiter-Glo 48 h, stronger effect = higher value.
Where [8] appears, read: Rieske KO mouse fibroblast survival, CellTiter-Glo 72 h.

Calls of active or inactive are those of the source.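 How the source made its calls, unless noted: active means compounds whose cell count with miR-34 switched on is under 0.7 times the count with it off; inactive means the rest.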
Further: test concentration not given here.

Regarding `CC1(C)S[C@H]2C(NC(=O)C(NC(=O)N3CCN(S(C)(=O)=O)C3=O)c3ccccc3)C(=O)N2C1C(=O)O` (stereo not given in full), the figures for the fold change in experiment [1] (setting [3]) and in experiment [1] (setting [4]) were 0.882 (inactive) and 0.658, respectively. For the same compound, the results for the cell count in experiment [1] (setting [5]) and in experiment [1] (setting [6]) were 7720 and 8750, respectively. Besides, the z-score in experiment [2] (setting [7]) is -0.292 (inactive); in experiment [2] (setting [8]) it was -0.225.
For `COC(=O)NC(C(=O)N1CCCC1c1ncc(-c2ccc(-c3ccc(-c4cnc(C5CCCN5C(=O)C(NC(=O)OC)C(C)C)[nH]4)cc3)cc2)[nH]1)C(C)C` (stereo not given), the fold change is 0.912 (inactive) in experiment [1] (setting [3]) and 0.711 in experiment [1] (setting [4]). Further, the cell count turned out to be 6220 in experiment [1] (setting [5]) and 6830 in experiment [1] (setting [6]). Moreover, the z-score in experiment [2] (setting [7]) is 1.19 (inactive); in experiment [2] (setting [8]) it was 0.581.
On to `CN1[C@@H]2CC(OC(=O)C(CO)c3ccccc3)C[C@H]1[C@@H]1O[C@H]12` (stereo not given in full), for which the fold change in experiment [1] (setting [3]) was 0.946 (inactive); in experiment [1] (setting [4]), 0.844. Besides, the values for the cell count in experiment [1] (setting [5]) and in experiment [1] (setting [6]) were 9480 and 10000, respectively. Also, the z-score was -0.356 (inactive) in experiment [2] (setting [7]) and 0.736 in experiment [2] (setting [8]).
With `CN1CC[C@H](c2c(O)cc(O)c3c(=O)cc(-c4ccccc4Cl)oc23)C(O)C1` (stereo not given in full), the results for the fold change in experiment [1] (setting [3]) and in experiment [1] (setting [4]) were 0.938 (inactive) and 1.82, respectively. Besides, the cell count in experiment [1] (setting [5]) was 1600; in experiment [1] (setting [6]), 1700. Also, the z-score in experiment [2] (setting [7]) is 3.42 (active); in experiment [2] (setting [8]), -0.841.
For `Cc1cc(=O)oc2c(C=O)c(O)ccc12`, the fold change in experiment [1] (setting [3]) was 0.88 (inactive); in experiment [1] (setting [4]) it was 0.552. Moreover, the cell count stood at 8210 in experiment [1] (setting [5]) and 9320 in experiment [1] (setting [6]). For the same compound, the values for the z-score in experiment [2] (setting [7]) and in experiment [2] (setting [8]) were -0.241 (inactive) and 0.915, respectively.
Take `CC1CN(CC(=O)Nc2ccc3c(c2)Cc2cccc(-c4cc(=O)cc(N5CCOCC5)o4)c2S3)CC(C)O1` (stereo not given): the fold change in experiment [1] (setting [3]) was 0.994 (inactive); in experiment [1] (setting [4]), 1.1. In addition, the results for the cell count in experiment [1] (setting [5]) and in experiment [1] (setting [6]) were 5760 and 5800, respectively. For the same compound, the z-score is 2.51 (active) in experiment [2] (setting [7]) and 1.29 in experiment [2] (setting [8]).
As to `CC(C)c1c(C(=O)Nc2ccccc2)c(-c2ccccc2)c(-c2ccc(F)cc2)n1CCC(O)CC(O)CC(=O)O` (stereo not given), the results for the fold change in experiment [1] (setting [3]) and in experiment [1] (setting [4]) were 1.21 (inactive) and 0.989, respectively. For the same compound, the results for the cell count in experiment [1] (setting [5]) and in experiment [1] (setting [6]) were 5220 and 4330, respectively. The z-score in experiment [2] (setting [7]) is 0.917 (inactive); in experiment [2] (setting [8]) it was -1.34.
Regarding `CCC(C(C)O)n1ncn(-c2ccc(N3CCN(c4ccc(OCC5CO[C@@](Cn6cncn6)(c6ccc(F)cc6F)C5)cc4)CC3)cc2)c1=O` (stereo not given in full), the fold change is 1.04 (inactive) in experiment [1] (setting [3]) and 0.726 in experiment [1] (setting [4]). For the same compound, the values for the cell count in experiment [1] (setting [5]) and in experiment [1] (setting [6]) were 4300 and 4130, respectively. In addition, the z-score in experiment [2] (setting [7]) is -0.325 (inactive); in experiment [2] (setting [8]), 0.236.
In the case of `Cc1nc(Nc2n[nH]c3c2CN(C(=O)NC(CN(C)C)c2ccccc2)C3(C)C)c2sccc2n1` (stereo not given), the figures for the fold change in experiment [1] (setting [3]) and in experiment [1] (setting [4]) were 1.06 (inactive) and 0.274, respectively. The results for the cell count in experiment [1] (setting [5]) and in experiment [1] (setting [6]) were 1510 and 1420, respectively. The results for the z-score in experiment [2] (setting [7]) and in experiment [2] (setting [8]) were 0.106 (inactive) and -7.7, respectively.
`O=CC(O)C(O)C(O)CO` (stereo not given): the fold change in experiment [1] (setting [3]) is 0.913 (inactive); in experiment [1] (setting [4]), 0.975. Also, the cell count in experiment [1] (setting [5]) was 7900; in experiment [1] (setting [6]), 8650. For the same compound, the z-score in experiment [2] (setting [7]) is 0.55 (inactive); in experiment [2] (setting [8]), -0.188.
Consider `COc1ccc(-c2cc(=O)c3c(O)cc(OC4OC(COC5OC(C)C(O)C(O)C5O)C(O)C(O)C4O)cc3o2)cc1O` (stereo not given), for which the fold change was 0.912 (inactive) in experiment [1] (setting [3]) and 0.985 in experiment [1] (setting [4]). Also, the cell count in experiment [1] (setting [5]) came to 7570; in experiment [1] (setting [6]), 8300. Moreover, the z-score is -0.28 (inactive) in experiment [2] (setting [7]) and 0.179 in experiment [2] (setting [8]).
On to `CCC(C)CC(C)CCCCCCCCC(=O)NC1CC(O)C(NCCN)NC(=O)[C@@H]2C(O)CCN2C(=O)[C@@H](C(O)CCN)NC(=O)[C@H](C(O)C(O)c2ccc(O)cc2)NC(=O)[C@@H]2CC(O)CN2C(=O)[C@H](C(C)O)NC1=O` (stereo not given in full), for which the fold change in experiment [1] (setting [3]) was 0.95 (inactive); in experiment [1] (setting [4]) it was 0.316. Also, the cell count came to 7980 in experiment [1] (setting [5]) and 8400 in experiment [1] (setting [6]). The z-score in experiment [2] (setting [7]) was -0.141 (inactive); in experiment [2] (setting [8]), 0.0344.
`CC1OC(OCC2OC(Oc3c(-c4ccc(OCCO)c(OCCO)c4)oc4cc(OCCO)cc(O)c4c3=O)C(O)C(O)C2O)C(O)C(O)C1O` (stereo not given): the fold change in experiment [1] (setting [3]) is 0.984 (inactive); in experiment [1] (setting [4]), 0.465. The results for the cell count in experiment [1] (setting [5]) and in experiment [1] (setting [6]) were 7700 and 7830, respectively. In addition, the z-score was -0.513 (inactive) in experiment [2] (setting [7]) and -0.15 in experiment [2] (setting [8]).
`CN1CCc2nc(C(=O)NC3CC(C(=O)N(C)C)CCC3NC(=O)C(=O)Nc3ccc(Cl)cn3)sc2C1` (stereo not given): the fold change in experiment [1] (setting [3]) was 0.965 (inactive); in experiment [1] (setting [4]), 0.478. Further, the results for the cell count in experiment [1] (setting [5]) and in experiment [1] (setting [6]) were 8860 and 9180, respectively. Further, the z-score in experiment [2] (setting [7]) was -0.402 (inactive); in experiment [2] (setting [8]), -0.373.
As for `CC(=O)O[C@@]1(C(C)=O)CC[C@H]2[C@@H]3CC(C)C4=CC(=O)CC[C@]4(C)[C@@H]3CC[C@@]21C` (stereo not given in full), the values for the fold change in experiment [1] (setting [3]) and in experiment [1] (setting [4]) were 0.92 (inactive) and 0.806, respectively. Further, the cell count is 7550 in experiment [1] (setting [5]) and 8200 in experiment [1] (setting [6]). Also, the z-score in experiment [2] (setting [7]) is -0.365 (inactive); in experiment [2] (setting [8]) it was -0.106.

The values above are taken from PubChem BioAssay.
